# Cycloheximide cs: affects cycloheximide protein synthesis inhibition readout, counter-screen. cell reporter, cycloheximide protein synthesis inhibition counterscreen. max response, %. 12% of 300,000 active; in the data active means max response mostly above about 13%, no sharp cut-off; inactive means mostly below about 14%; further: read at 38.3 µM for the half of the compounds with a filed dose; 0% is about no effect
# SARS PLpro yeast: SARS-CoV PLP inhibition in yeast | AID 485353 | S. cerevisiae expressing SARS-CoV PLpro, growth rescue | Potency, µM (highest dose often 32.9 µM), for the others: top-dose activity, positive = growth rescue, most hits filed as activators | 0.19% of 330,000 active; calls by dose curve; further: potency means the concentration at half of the fitted maximal effect; 0% is about no effect; nearly all actives have a fitted effect of over 55% in size
# NS1 function inh: influenza NS1 inhibition | AID 2326 | Potency, µM (titrated, usually from 46.1 µM), inactives show top-dose activity, positive = more growth | 0.4% of 270,000 active; calls by dose curve; further: potency means the concentration at half of the fitted maximal effect; actives are rising curves; nearly all actives have a fitted effect of over 50% in size
#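 Recovery from NS1-induced slow growth read by OD600 in budding yeast switched to galactose assay medium (pH 6.0, -URA) at 1:100 dilution. Compound 23 nl per well; the matching strain lacking NS1 serves as control.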
# Shiga inhibitor: inhibitors of Shiga toxin in Vero cells | Vero cells, Shiga toxin protein synthesis inhibition reporter | inhibition, % at 38.7 µM | 9.2% of 290,000 active | AID 2315; in the data active means inhibition mostly above about 28%, no sharp cut-off; inactive means mostly below about 43%; further: 0% is about no effect
# Pf growth 48h: P. falciparum growth inhibition at 48 hours (one generation) | 5.9% of 310,000 active | AID 504832 | Potency, µM (top dose mostly 28.7 µM), inactives show at the highest dose activity change, negative = inhibition, actives largely listed as inhibitors | P. falciparum luciferase growth in erythrocytes, 48 h; further: potency means the concentration at half of the fitted maximal effect; on the % scale 0 is the no-effect control and ±100 the full control effect
#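 First compound was added to culture medium, then infected red cells at 0.1% parasitemia and 2% hematocrit (final). After incubation at 37 C under 5% CO2, luciferase detection reagent was dispensed and light output recorded.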
# Pf growth 96h: inhibits malaria parasite growth, 96 h. P. falciparum luciferase reporter growth, 96 h. Potency, µM (titrated, usually from 28.7 µM), inactives show top-dose activity change, negative = inhibition, hits mostly inhibitors. 6.9% of 320,000 active. AID 504834; further: potency means the concentration at half of the fitted maximal effect; on the % scale 0 is the no-effect control and ±100 the full control effect
#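 Plates of compound plus infected erythrocytes (2% hematocrit, 0.05% parasitemia final) incubate 96 hours, 37 C, 5% CO2. Detection reagent added; reduced luminescence from the parasites' luciferase reporter flags inhibition.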
# An asterisk follows results filed as active; u = inconclusive; x = no result shown; [ ] = remark or other dose. Hits are enriched below; roughly 21% of the tested compounds scored in any of these assays. Unless noted, the call rests on the fitted dose curve; in most records, active means well fitted inhibition curve with a large enough effect; inconclusive means small, poorly fitted or top-dose-only effect, or another doubt; inactive means no such curve, though single readings can be large or run the other way.
SMILES,Cycloheximide cs,SARS PLpro yeast,NS1 function inh,Shiga inhibitor,Pf growth 48h,Pf growth 96h
COc1ccc(C(CNc2ccc(S(=O)(=O)N3CCN(C)CC3)cc2[N+](=O)[O-])N(C)C)cc1 (centres undefined),x,4%,x,x,1%,11%
O=C1OC(c2ccc3c(c2)OCO3)=N/C1=C\c1ccc(C(=O)O)cc1,-4,0%,4%,4,x,2%
CC(C)(C)C1CCc2c(sc3c2C(=O)NC(c2ccco2)N3)C1 (centres undefined),34*,-19%,-44%,74*,-6%,x
CCOc1ccc(C(=O)NCCc2ccc3c(c2)OCCO3)cc1,9,-2%,x,21,4%,50%
CC(C)(C)NC(=O)C1CCN(S(=O)(=O)c2cccc3nsnc23)CC1,-2,2%,4%,-13,4%,16%
CCC1(C)Cc2c(sc3nc(SCC(=O)O)[nH]c(=O)c23)CO1 (centres undefined),-4,1%,10%,11,19%,8.3µM*
CCOc1ccccc1N(C)S(=O)(=O)c1ccc2c(c1)CC(C)N2C(=O)C1CC1 (centres undefined),-1,26%,-4%,-2,u,u
CC1CCN(S(=O)(=O)CCNC(=O)c2ccc(F)cc2)CC1,x,1%,x,x,19%,22%
CSCCC(NC(=O)c1ccccc1)C(=O)N/N=C(\C)c1ccccc1 (centres undefined),-1,-3%,0%,-9,-77%,-2%
c1ccc2c(CN3CCCCCC3)c[nH]c2c1,39*,-2%,-37%,73*,45%,-18%
CCOc1ccccc1N(C(=O)c1snc(C(N)=O)c1N)C(C(=O)NCC1CCCO1)c1ccc2ncccc2c1 (centres undefined),-5,1%,2%,8,u,u
CCC(c1nnnn1Cc1cccs1)N1CCN(C2CCCC2)CC1 (centres undefined),-1,3%,3%,-15,7%,u
CCN(CC)S(=O)(=O)c1cc(NC(=O)C2=COCCO2)ccc1Cl,x,0%,x,x,u,2%
CC1CCCC(NC(=O)c2ccc3c(c2)N(Cc2ccccc2)C(=O)CS3=O)C1C (centres undefined),4,-9%,24%,-5,17µM*,10µM*
O=C(O)C1Cc2ccccc2CN1C(=O)CSc1nnc2ccccn12 (centres undefined),6,3%,x,7,23%,18%
CCN1CCn2c3c(c4cc(Cl)ccc42)CCCC31 (centres undefined),0,0%,3%,-13,u,2%
O=S(=O)(c1cccs1)N1CCC2(CC1)OCCO2,-4,9%,-4%,-5,u,13µM*
Cc1ccnc(NC(=O)C2CCN(S(=O)(=O)c3cccc(C(F)(F)F)c3)CC2)c1,14*,-1%,-2%,39,u,u
O=C(NC(=S)NC1CCS(=O)(=O)C1)c1ccccc1Br (centres undefined),10,2%,13%,-15,-4%,5.9µM*
CC12CC3CC(C)(C1)CC(C(=O)NCc1cccnc1)(C3)C2,-1,-6%,1%,-18,52%,3.7µM*
O=C1c2ccccc2-c2n[nH]c(=O)c3ccc(N4CCCCC4)c1c23,21,-2%,x,44,-24%,-16%
COc1ccc(NC(=S)NCc2ccc3c(c2)OCO3)cc1,15,16%,x,25,2%,1.7µM*
NC(=O)c1nsc(C(=O)N(Cc2cccnc2)C(C(=O)NC2CCCCC2)c2ccc(F)cc2)c1N (centres undefined),7,6%,8%,15,u,3%
CCC(=O)NNc1nc2c(Cl)cccc2s1,-5,0%,2%,3,11%,-30%[1.15 µM]
CC(C)(C)C(=O)N1CCN(c2ccc(Cl)cc2[N+](=O)[O-])CC1,25*,-47%,-42%,33*,24%,36%
O=C(Nc1cccnc1)c1ccc(Cl)c(S(=O)(=O)N2CCCCCC2)c1,21*,-13%,-49%,55,10µM*,x
O=C(O)c1ccc(/C=C2\SC(=Nc3ccccc3)N(c3ccccc3)C2=O)cc1,3,0%,x,-17,-14%,0.29µM*
